Test [1] deals with Estrogen receptor beta (Homo sapiens) (UniProt Q92731). The experiment in a line: qHTS assay to identify small molecule agonists of the estrogen receptor beta (ER-beta) signaling pathway (AID 1259377; active = well fitted activation curve with a large enough effect in the signal ratio in the repeat runs, not every such curve was filed as active; the % refers to the signal ratio). Conditions: ER-beta-UAS-bla HEK293T, beta-lactamase FRET ratio, 16 h; series mostly up to 92.4 µM. The essentials: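 HEK293T ER-beta-UAS-bla; 2% charcoal-stripped FBS; cells pre-incubated 6 hr, compound 16 hr, 37C/5% CO2; LiveBLAzer B/G FRET substrate 2 h RT; fluorescence intensity read.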
Sequence of Estrogen receptor beta (Homo sapiens) (Q92731 whole entry, looked up): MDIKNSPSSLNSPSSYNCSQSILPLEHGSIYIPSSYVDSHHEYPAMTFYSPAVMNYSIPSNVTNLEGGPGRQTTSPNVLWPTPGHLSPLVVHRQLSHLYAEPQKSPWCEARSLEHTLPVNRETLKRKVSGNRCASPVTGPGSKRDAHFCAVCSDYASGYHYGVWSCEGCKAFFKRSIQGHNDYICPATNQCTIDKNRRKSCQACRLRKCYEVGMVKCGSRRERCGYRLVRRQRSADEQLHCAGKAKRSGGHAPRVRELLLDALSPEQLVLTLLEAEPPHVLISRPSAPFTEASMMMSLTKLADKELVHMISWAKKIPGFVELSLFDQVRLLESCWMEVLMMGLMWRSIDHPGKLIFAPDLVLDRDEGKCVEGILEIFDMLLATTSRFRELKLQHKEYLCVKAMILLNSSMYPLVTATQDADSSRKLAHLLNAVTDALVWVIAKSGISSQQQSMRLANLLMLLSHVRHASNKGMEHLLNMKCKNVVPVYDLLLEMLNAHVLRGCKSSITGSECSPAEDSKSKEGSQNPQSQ

The target is the same in test [2]. The experiment in a line: qHTS assay to identify small molecule antagonists of the estrogen receptor beta (ER-beta) signaling pathway (AID 1259378; active = well fitted inhibition curve with a large enough effect in the signal ratio in the repeat runs, not every such curve was filed as active; the % refers to the signal ratio). Conditions: ER-beta-UAS-bla HEK293T, beta-lactamase FRET ratio, 16 h; series mostly up to 92.4 µM. The essentials: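 Antagonist mode: compounds added to beta-lactamase reporter HEK293T ER-beta-UAS cells stimulated with E2 (1nM final), 16 hr at 37C. LiveBLAzer B/G FRET substrate, 2 hours room temperature, fluorescence read-out.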
On the technique in general: Quantitative high-throughput screening tests each substance at several concentrations.

Test [3] in a line: qHTS assay to identify small molecule agonists of the androgen receptor (AR) signaling pathway in the presence of an antagonist - cell viability counter screen (AID 1259379). Note: nearly all actives have a fitted effect of over 25% in size. Note: potency is the fitted concentration of half-maximal effect. Conditions: MDA-kb2 viability, CellTiter-Fluor, 16 h; series mostly up to 92.4 µM. The essentials: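 Cells: MDA-kb2 (MMTV-luc, AR and GR elements), 3,000/well, 5 hr settle. Added: nilutamide 3.0uM final, then compounds (15 conc.). Incubation: 16 hr, 37C, no CO2. Read-out: CellTiter-Fluor, 1 hr, fluorescence.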

Test [4] can be described thus: qHTS assay to identify small molecule antagonists of the estrogen receptor beta (ER-beta) signaling pathway - cell viability counter screen (AID 1259382). Note: nearly all actives have a fitted effect of over 55% in size. Conditions: ER-beta-UAS-bla HEK293T viability, CellTiter-Glo luminescence, 16 h; series mostly up to 92.4 µM. The essentials:
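Cells: ER-beta-UAS-bla HEK293T, 2,000/well, 2% CS-FBS, 6 hr settle. Cpd + E2 (1nM final), 16 hr, 37C/5% CO2. Bla FRET substrate 2 hr RT, then CellTiter-Glo 30 min RT, luminescence.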

Test [5] is described as follows: qHTS assay to identify small molecule agonists or antagonists of the thyroid stimulating hormone receptor (TSHR) signaling pathway - wild type cell line counter screen (AID 1259384; calls by dose curve). Conditions: HEK293 wild type, cAMP HTRF counter-screen; series mostly up to 92.4 µM. The essentials: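 Counter screen in untransfected Hek293: compounds (15-point titration, triplicate) plus phosphodiesterase inhibitor Ro20-1724 added after 18 h plating; 30 min RT. Intracellular cAMP via competitive d2/cryptate immunoassay, 1 h incubation.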

Test [6] deals with Thyrotropin receptor (Homo sapiens) (UniProt P16473). The experiment in a line: qHTS assay to identify small molecule antagonists of the thyroid stimulating hormone receptor (TSHR) signaling pathway (AID 1259385; calls by dose curve; note: nearly all actives have a fitted effect of over 20% in size). Conditions: TSHR-HEK293 cAMP HTRF, TSH-stimulated antagonist mode; series mostly up to 92.4 µM. Summed up:
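Antagonist mode: compound-treated TSHR-expressing HEK293 cells were stimulated with 1.5 ng/mL TSH (final) in presence of Ro20-1724 for 30 min at RT. HTRF cAMP detection after 1 h; each compound tested at 15 concentrations, triplicate.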

The target in test [7] is Estrogen receptor (Homo sapiens) (UniProt P03372). Description: qHTS assay to identify small molecule agonists of the estrogen receptor alpha (ER-alpha) signaling pathway in the presence of an antagonist (AID 1259383; calls by dose curve; note: nearly all actives have a fitted effect of over 15% in size; note: potency is the fitted concentration of half-maximal effect; for activation: top concentration of the series differs between compounds). Conditions: VM7Luc4E2 cells, ERE-luciferase, +ICI-182,780, 22 h; series mostly up to 92.4 µM. The essentials:
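VM7Luc4E2, endog. ER-alpha + 4×ERE-luc; charcoal-stripped FBS, phenol red-free, 5 d; 24hr plating; +10.0nM ICI-182,780 (final); cpds 15 conc, 22hr, 37C/5% CO2; ONE-Glo luminescence.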

Test [8] deals with Androgen receptor (Homo sapiens) (UniProt P10275). The experiment in a line: qHTS assay to identify small molecule agonists of the androgen receptor (AR) signaling pathway in the presence of an antagonist (AID 1259381; calls by dose curve; note: nearly all actives have a fitted effect of over 15% in size). Conditions: MDA-kb2 MMTV-luciferase, AR agonist + nilutamide, 16 h; series mostly up to 92.4 µM. Summed up: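 MDA-kb2 cells, 3,000/well, rested 5hr at 37C/0% CO2 → nilutamide 3.0uM final or buffer → compounds, 15 conc. → 16hr at 37C → ONE-Glo, 30min RT → luminescence.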
Sequence of Androgen receptor (Homo sapiens) (P10275 whole entry, looked up): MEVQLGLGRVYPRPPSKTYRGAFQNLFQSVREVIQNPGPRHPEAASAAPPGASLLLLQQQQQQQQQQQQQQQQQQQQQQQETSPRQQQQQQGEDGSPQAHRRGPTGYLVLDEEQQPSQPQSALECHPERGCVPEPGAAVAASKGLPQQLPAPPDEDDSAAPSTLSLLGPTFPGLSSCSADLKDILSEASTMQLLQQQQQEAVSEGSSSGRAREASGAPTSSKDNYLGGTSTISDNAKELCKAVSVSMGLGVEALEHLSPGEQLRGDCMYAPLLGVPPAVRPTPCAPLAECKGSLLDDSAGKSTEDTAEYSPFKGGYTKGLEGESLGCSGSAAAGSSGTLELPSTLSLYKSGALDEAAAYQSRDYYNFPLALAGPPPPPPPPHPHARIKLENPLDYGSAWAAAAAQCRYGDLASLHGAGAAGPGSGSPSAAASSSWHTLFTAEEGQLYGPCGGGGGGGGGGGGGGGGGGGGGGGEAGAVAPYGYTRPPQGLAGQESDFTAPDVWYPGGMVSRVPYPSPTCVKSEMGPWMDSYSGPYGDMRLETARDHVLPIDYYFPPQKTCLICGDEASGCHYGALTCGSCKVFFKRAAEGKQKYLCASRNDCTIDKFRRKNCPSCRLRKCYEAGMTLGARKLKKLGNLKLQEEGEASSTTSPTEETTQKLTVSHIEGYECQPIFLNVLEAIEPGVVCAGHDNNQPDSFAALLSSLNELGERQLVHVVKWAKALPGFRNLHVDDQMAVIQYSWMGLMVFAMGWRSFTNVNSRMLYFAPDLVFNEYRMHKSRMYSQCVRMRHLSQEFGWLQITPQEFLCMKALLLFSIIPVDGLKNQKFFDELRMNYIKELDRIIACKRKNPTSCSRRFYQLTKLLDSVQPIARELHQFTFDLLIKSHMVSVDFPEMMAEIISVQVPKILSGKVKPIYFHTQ

Test [9] can be described thus: qHTS assay to identify small molecule agonists of the estrogen receptor beta (ER-beta) signaling pathway - cell viability counter screen (AID 1259380). Note: nearly all actives have a fitted effect of over 30% in size. Note: potency is the fitted concentration of half-maximal effect. Conditions: ER-beta-bla HEK293T viability, CellTiter-Glo luminescence, 16 h; series mostly up to 92.4 µM. The essentials: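 HEK293T ER-beta-UAS-bla; 2% CS-FBS; 6 hr pre-plate, 16 hr cpd at 37C/5% CO2; LiveBLAzer read first, then CellTiter-Glo 30 min RT, luminescence.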

Records with an inconclusive call do not appear. Calls of active or inactive are those of the source. Unless noted, calls come from the whole dose curve; as a rule, active = well fitted curve in the direction sought with a large enough effect in the repeat runs; inconclusive = weak or mixed curves; inactive = no such curve, though single readings can be large; an effect the other way counts as inactive or inconclusive.

Sequence of Thyrotropin receptor (Homo sapiens) (P16473 whole entry, looked up): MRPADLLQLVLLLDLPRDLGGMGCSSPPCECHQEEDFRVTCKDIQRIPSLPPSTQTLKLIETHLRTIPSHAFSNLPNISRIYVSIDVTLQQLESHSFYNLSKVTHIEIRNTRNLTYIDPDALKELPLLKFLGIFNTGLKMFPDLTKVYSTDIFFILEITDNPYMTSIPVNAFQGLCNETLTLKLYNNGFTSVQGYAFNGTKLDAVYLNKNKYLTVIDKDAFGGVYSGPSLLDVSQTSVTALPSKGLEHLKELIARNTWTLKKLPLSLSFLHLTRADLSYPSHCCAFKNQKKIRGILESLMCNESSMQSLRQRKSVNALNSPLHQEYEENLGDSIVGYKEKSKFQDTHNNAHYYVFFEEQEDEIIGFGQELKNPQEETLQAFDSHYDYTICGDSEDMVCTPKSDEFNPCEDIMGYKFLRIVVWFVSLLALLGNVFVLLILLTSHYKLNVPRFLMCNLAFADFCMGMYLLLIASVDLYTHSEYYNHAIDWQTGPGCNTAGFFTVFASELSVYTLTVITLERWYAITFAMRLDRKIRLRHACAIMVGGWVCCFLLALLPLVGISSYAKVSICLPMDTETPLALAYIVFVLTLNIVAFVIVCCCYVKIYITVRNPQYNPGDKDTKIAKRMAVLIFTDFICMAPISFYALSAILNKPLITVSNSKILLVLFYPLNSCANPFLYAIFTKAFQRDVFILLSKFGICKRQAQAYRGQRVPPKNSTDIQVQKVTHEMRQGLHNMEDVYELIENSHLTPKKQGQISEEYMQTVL
Sequence of Estrogen receptor (Homo sapiens) (P03372 whole entry, looked up): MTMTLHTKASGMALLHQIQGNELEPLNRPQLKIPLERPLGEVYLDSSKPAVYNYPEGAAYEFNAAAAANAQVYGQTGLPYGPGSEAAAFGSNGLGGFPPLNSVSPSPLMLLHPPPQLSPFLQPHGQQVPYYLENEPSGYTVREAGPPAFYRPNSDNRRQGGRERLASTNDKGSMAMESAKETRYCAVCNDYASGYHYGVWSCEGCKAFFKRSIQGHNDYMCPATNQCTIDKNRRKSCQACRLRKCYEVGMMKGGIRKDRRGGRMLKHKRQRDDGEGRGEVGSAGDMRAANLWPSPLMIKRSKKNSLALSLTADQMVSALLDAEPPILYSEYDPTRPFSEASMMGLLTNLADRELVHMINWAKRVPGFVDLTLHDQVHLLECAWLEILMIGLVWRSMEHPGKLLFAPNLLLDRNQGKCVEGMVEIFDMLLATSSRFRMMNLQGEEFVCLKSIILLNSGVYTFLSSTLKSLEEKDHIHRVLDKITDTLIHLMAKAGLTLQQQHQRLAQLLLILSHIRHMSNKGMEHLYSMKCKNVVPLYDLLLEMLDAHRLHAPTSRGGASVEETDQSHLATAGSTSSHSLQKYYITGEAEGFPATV

On to `O=C(N[C@H]1N=C(c2ccccc2F)c2cccc3c2N(CC3)C1=O)c1cc2ccccc2[nH]1`, for which the Potency result in [1], in [2], in [3], in [4], in [5] and in test [6] was “inactive” each time.

`c1ccc(Nc2ccc(Nc3ccccc3)cc2)cc1`: the Potency result in [1], in test [3], in [4], in [5] and in test [6] was “inactive” throughout. Besides, in [7], the Potency was 54.3 µM (active).

In the case of `C[C@H]1[C@H](c2ccc(Cl)cc2)SC(=O)N1C(=O)NC1CCCCC1`, the Potency entry in test [2], in test [8], in [4], in [7] and in test [5] was “inactive” throughout.

In the case of `CCc1cccc(C)c1N(C(=O)CCl)[C@@H](C)COC`, the Potency result in [1], in test [3], in [9], in [4], in test [5] and in test [6] was “inactive” in each case.

On to `N#CSCc1ccccc1`, for which the Potency entry in test [2], in test [3], in test [9], in test [4], in [7] and in test [5] was “inactive” in each case. Also, in test [6], the Potency result was “inactive”.

In the case of `c1ccc(N=NNc2ccccc2)cc1`, the Potency result in test [4], in [7], in [5] and in test [6] was “inactive” each time.

Consider `FC(F)C(F)(F)OCC(Cn1cncn1)c1ccc(Cl)cc1Cl` (stereo not drawn), for which the Potency result in [1] and in test [5] was “inactive” each time. In addition, in [9], the Potency was 60.8 µM (active).

In the case of `COc1ccc2c3c1O[C@H]1[C@H](O)CC[C@H]4[C@@H](C2)N(C)CC[C@@]341`, the Potency entry in test [1], in test [2], in [3], in test [9], in test [4] and in [5] was “inactive” in each case. Also, in test [6], the Potency result was “inactive”.

On to `O=[N+]([O-])c1cccc2cccc([N+](=O)[O-])c12`, for which the Potency result in [1], in test [3], in test [9] and in test [4] was “inactive” in each case.

As to `C[N+]1(C)[C@@H]2CC[C@H]1CC(OC(=O)C(CO)c1ccccc1)C2` (stereo partly drawn), the Potency result in [1], in test [2], in test [3], in test [9], in [4] and in test [5] was “inactive” each time. Also, the Potency entry in [6] is “inactive”.

On to `CCC1(CC)C(=O)N=C(O)NC1=O`, for which the Potency entry in test [1], in test [3], in test [9], in test [4] and in [7] was “inactive” in each case.

Take `Oc1ccc([C@H]2CNCc3c2ccc(O)c3O)cc1O`: the Potency entry in test [1], in test [9], in [4] and in [7] was “inactive” each time.

For `O=S1OCC2C(CO1)C1(Cl)C(Cl)=C(Cl)C2(Cl)C1(Cl)Cl` (stereo not drawn), the Potency result in test [3], in test [8], in test [7], in test [5] and in test [6] was “inactive” throughout. The Potency in test [9] is 48.5 µM (active).

Turning to `BrCCCBr`, the Potency entry in test [3], in test [9], in [8], in [4], in test [5] and in test [6] was “inactive” throughout.

Take `Oc1cc(Cl)cc(Cl)c1`: the Potency result in test [3], in test [9], in test [4] and in test [7] was “inactive” throughout.

With `CCOP(=O)(OCC)Oc1nc(Cl)c(Cl)cc1Cl`, the Potency entry in [3], in [8] and in [7] was “inactive” throughout. Further, the Potency in [9] was 8.58 µM (active).

Take `NC1CCC(CC2CCC(N)CC2)CC1` (stereo not drawn): the Potency in test [3] was 60.1 µM (active). Moreover, the Potency result in test [9], in [4] and in test [7] was “inactive” throughout.

Regarding `CC(C)NCC(O)c1ccccc1Cl` (stereo not drawn), the Potency entry in test [3], in [9], in test [8], in test [4] and in test [7] was “inactive” in each case.

For the origin of these results see PubChem BioAssay (Tox21).
